Screen size: about 1,200 compounds; about 360 (30%) were called active. How the calls were made is not given here. The list is a sample of the results. Potency and affinity values are given separately.

This experiment in a line: bacterial growth inhibition, dose response, counter-screen, BacTiter-Glo luminescence, cherry-picked samples (AID 504843).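 Further: growth measured after 8 h incubation at 30 °C; 0% = median of sample compound wells and -100% = antibiotic control wells.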 To be noted: BacTiter-Glo ATP luminescence; series mostly up to 15 µM; activity change, negative = inhibition: at the top concentration.
As for `COc1ccc(Cl)cc1C(=O)NCCN(C)C`, the “activity change, negative = inhibition” value was 2.99% (inactive).

As to `CCCCN1C(=O)C(CC(=O)NCC)SC1=Nc1ccccc1` (configuration not stated), the “activity change, negative = inhibition” value was 2.84% (inactive).

As for `C=C1CSc2nc(=O)c3c4c(sc3n21)CCCC4`, the “activity change, negative = inhibition” value was -6.35% (inactive).

Regarding `COc1ccc(CCNC(=O)CN2CCOc3ccccc32)cc1OC`, the “activity change, negative = inhibition” value is -5.09% (inactive).

On to `COC(c1ccccc1)c1nnc(CCC(=O)N(C)C(C2CC2)C2CC2)o1` (configuration not stated), for which the “activity change, negative = inhibition” value was -20.5% (inactive).

For the molecule `O=C(CCNC(=O)C1CCN(S(=O)(=O)c2ccc(F)cc2)CC1)Nc1nccs1`, the “activity change, negative = inhibition” value was 8.89% (inactive).

Turning to `O=C(Nc1ccccc1F)C1CCN(C(=O)Cc2ccccc2)CC1`, the “activity change, negative = inhibition” value is 8.63% (inactive).

As for `O=C(CCC(=O)Nc1ccccc1)N/N=C/c1ccncc1`, the “activity change, negative = inhibition” value was -9.65% (inactive).

Turning to `CC(=O)Nc1ccc(NC(=O)CSc2ccccn2)cc1`, the “activity change, negative = inhibition” value was -6.37% (inactive).

As to `C/C=C(/C)C(=O)Nc1cccc(C2=NOC3(C2)C[C@H](C(N)=O)N(C(=O)c2ccc(Cl)cc2)C3)c1` (some centres not stated), the “activity change, negative = inhibition” value is 14.6% (inactive).

As to `Cc1ccc(S(=O)(=O)N2CCC(C(=O)Nc3nnc(C)s3)CC2)cc1`, the “activity change, negative = inhibition” value is 11.9% (inactive).

Consider `Cc1nc2ccc(NC(=O)C3CCN(S(=O)(=O)c4cccs4)CC3)cc2s1`, for which the “activity change, negative = inhibition” value is 16.2% (inactive).

Consider `Cc1noc(C)c1COc1ccccc1C(=O)NC1CCC(C)CC1` (configuration not stated), for which the “activity change, negative = inhibition” value was 14.2% (inactive).

With `N#Cc1cccc(C(=O)OCC(=O)NCc2ccco2)c1`, the “activity change, negative = inhibition” value was 21.7% (inactive).

Take `Cc1cccc(N(CC(=O)NC(C)(C)C)C(=O)CCC(=O)Nc2nccs2)c1`: the “activity change, negative = inhibition” value was 16.4% (inactive).

As to `CS(=O)(=O)N(CC(=O)NC1CCCC1)c1cccc(F)c1`, the “activity change, negative = inhibition” value was 19.6% (inactive).

Turning to `O=c1cc(O)nc[nH]1`, the “activity change, negative = inhibition” value was -4.28% (inactive).

For the molecule `CCOc1cc(C(=O)N2CCCN(C)CC2)cc(OCC)c1OCC`, the “activity change, negative = inhibition” value is 13.9% (inactive).

With `O=C(Cn1cc2c(n1)CCCCC2)N1CCc2ccccc2C1`, the “activity change, negative = inhibition” value is -1.73% (inactive).

Turning to `COc1ccc(CN(C(=O)/C=C/c2ccccc2Cl)C2CCS(=O)(=O)C2)cc1` (configuration not stated), the “activity change, negative = inhibition” value is -0.177% (inactive).

Turning to `Cn1c(-c2ccccc2)cnc1SCc1nc2ccccc2c(=O)[nH]1`, the “activity change, negative = inhibition” value was -13.3% (inactive).

As to `CCOC(=O)c1c(NC(=O)CSc2n[nH]c(CNc3ccccc3)n2)sc(C)c1C`, the “activity change, negative = inhibition” value was -30.9% (inactive).

Turning to `COc1ccc(NC(=O)c2ccc(Oc3ncccn3)cc2)cc1`, the “activity change, negative = inhibition” value is 8.41% (inactive).

Take `Cc1nn2c(COc3ccc(NC(=O)c4ccccc4Cl)cc3)nnc2c2ccccc12`: the “activity change, negative = inhibition” value was 14.4% (inactive).

For `CCn1ccnc1CN(C)C(=O)c1cc(COc2ccc(Cl)cc2OC)on1`, the “activity change, negative = inhibition” value was 10.2% (inactive).

On to `COc1ccc(NC(=O)Cn2ncc(Cl)c(Cl)c2=O)cc1S(=O)(=O)N1CCOCC1`, for which the “activity change, negative = inhibition” value was -0.163% (inactive).

In the case of `COc1ccccc1OCCNC(=O)Cc1ccc(S(=O)(=O)N2CCOCC2)s1`, the “activity change, negative = inhibition” value was -3.23% (inactive).

Regarding `CCN(CC(=O)NCc1ccc(F)cc1)CC(=O)Nc1ccc(S(=O)(=O)N2CCCC2)cc1`, the “activity change, negative = inhibition” value is -9.6% (inactive).

Turning to `O=C(CSc1nc(O)c(Cc2ccccc2F)c(=O)[nH]1)N1CCCCCC1`, the “activity change, negative = inhibition” value is -21.7% (inactive).

For `COc1ccc(-c2csc(NC(=O)C3COc4ccccc4O3)n2)cc1OC` (configuration not stated), the “activity change, negative = inhibition” value is -6.84% (inactive).

In the case of `COc1ccc2c(c1)c(C(O)CN1CCC(Cc3ccccc3)CC1)c(C)n2C` (configuration not stated), the “activity change, negative = inhibition” value is 14% (inactive).

Take `O=C(CN1CCN(c2ccc(O)cc2)CC1)Nc1ccc2c(c1)OCCO2`: the “activity change, negative = inhibition” value was 2.96% (inactive).

Regarding `Cc1c(Nc2ncnc3c2cnn3-c2ccccc2)c(=O)n(-c2ccccc2)n1C`, the “activity change, negative = inhibition” value is -0.73% (inactive).

Regarding `CCOc1ccc(S(=O)(=O)N2CCCCC2)cc1NC(=O)CN1C(=O)NC(CC)(c2ccccc2)C1=O` (configuration not stated), the “activity change, negative = inhibition” value is -28.2% (inactive).

For `COc1ccc(S(=O)(=O)N2CCOCC2)cc1NC(=O)c1ccc2c(c1)OCO2`, the “activity change, negative = inhibition” value was 10.4% (inactive).

As for `Cc1cc(C)c(C(N)=O)c(Nc2ccc3c(c2)OCCO3)n1`, the “activity change, negative = inhibition” value is 1.39% (inactive).

As for `CCN(CC)CCn1c(=N)n(CC(O)COc2cccc(C)c2)c2ccccc21` (configuration not stated), the “activity change, negative = inhibition” value was 13.1% (inactive).

Take `Cc1ccc(CC(=O)NCCS(=O)c2ccc(Cl)cc2)cc1` (configuration not stated): the “activity change, negative = inhibition” value is -12.8% (inactive).

As for `O=C(CN1CCN(Cc2ccc(Cl)cc2)CC1)N/N=C/c1c[nH]c2ccccc12`, the “activity change, negative = inhibition” value is -7.1% (inactive).

For `CCOC(=O)[C@H]1[C@H]2COc3ccc(OC)cc3[C@H]2N2C(=O)CN(Cc3ccccc3)C(=O)[C@@]12C`, the “activity change, negative = inhibition” value was -17.4% (inactive).

`O=C(CSc1nccc(=O)[nH]1)c1cc2ccccc2o1`: the “activity change, negative = inhibition” value was -2.57% (inactive).

Take `Cc1ccc(S(=O)(=O)N2CCOCC2)cc1NC(=O)c1cc2ccccc2oc1=O`: the “activity change, negative = inhibition” value is 5.05% (inactive).

Regarding `CC(O/N=C/c1ccc(OC(F)F)cc1)C(=O)Nc1cccc(S(=O)(=O)N2CCOCC2)c1` (configuration not stated), the “activity change, negative = inhibition” value was -3.95% (inactive).

In the case of `COc1ccc(N2CCN(C3CC(=O)N(c4ccc5c(c4)OCCO5)C3=O)CC2)cc1` (configuration not stated), the “activity change, negative = inhibition” value was 15.6% (inactive).

For the molecule `CCOC(=O)C1=C(C)Nc2ncnn2C1c1cc(Br)ccc1F` (configuration not stated), the “activity change, negative = inhibition” value is -5.34% (inactive).

Turning to `COC(=O)c1ccc(NC(=O)N2CCC(O)(c3cccnc3)CC2)cc1`, the “activity change, negative = inhibition” value is 6.75% (inactive).

For `CC(=O)Nc1sc(NC(=O)c2ccccc2)nc1-c1cccs1`, the “activity change, negative = inhibition” value was -25.9% (inactive).

In the case of `Cc1ccc(C(=O)Nc2nc(C)c(C(=O)Nc3ccc4c(c3)CCC4)s2)cc1`, the “activity change, negative = inhibition” value was 6.16% (inactive).

For the molecule `CCCN(C(=O)Cn1c(C(F)(F)F)nc2ccccc21)C1CCS(=O)(=O)C1` (configuration not stated), the “activity change, negative = inhibition” value is -1.36% (inactive).

In the case of `CC(C)=CCC/C(C)=C/CNC(=O)C[C@H]1C[C@H](C(=O)N2CCOCC2)[C@@]2(C)c3[nH]c4ccc(Cl)cc4c3CCN2C1=O`, the “activity change, negative = inhibition” value was 4.55% (inactive).

Consider `CC(=O)CSc1ncnc2sc3c(c12)CCC(C)C3` (configuration not stated), for which the “activity change, negative = inhibition” value was 3.11% (inactive).

As for `CCOC(=O)Cc1c[nH]c2ccc([N+](=O)[O-])cc12`, the “activity change, negative = inhibition” value is 23.3% (inactive).

Turning to `CCOCCCNC(=O)c1ccc(Cn2c(=S)[nH]c3c([nH]c4ccc(OC)cc43)c2=O)cc1`, the “activity change, negative = inhibition” value was 11.8% (inactive).

Take `CN(CC(=O)NCc1cccnc1)S(=O)(=O)c1ccccc1`: the “activity change, negative = inhibition” value was -8.64% (inactive).

For `O=C(N/C(=C/c1ccccc1)C(=O)N1CCCCC1)c1ccc(Br)o1`, the “activity change, negative = inhibition” value was -1.15% (inactive).

`O=C(Nc1ccccc1Oc1ccccc1)c1ccc(Br)o1`: the “activity change, negative = inhibition” value was -11.8% (inactive).

`O=C(NCc1ccccc1)c1ccc(F)c(F)c1`: the “activity change, negative = inhibition” value is -15.1% (inactive).

As to `O=C(CSc1ncnc2nc[nH]c12)c1ccc2ccccc2c1`, the “activity change, negative = inhibition” value was 16% (inactive).

Take `O=C1NC(=O)C(c2ccccc2)(c2ccccc2)N1`: the “activity change, negative = inhibition” value was 9% (inactive).

As to `CCN(CC)CC(=O)Nc1ccc(C)cc1C(=O)c1ccccc1`, the “activity change, negative = inhibition” value was -2.71% (inactive).

With `COc1cc(OC)cc(C(=O)N(CN2CCCC2=O)c2ccccc2OC)c1`, the “activity change, negative = inhibition” value was -10% (inactive).

Take `CC(C)(C)NC(=O)C[C@H]1C[C@H](C(=O)N2CCOCC2)[C@@]2(CCC3CCCC3)c3[nH]c4cc(-c5ccco5)ccc4c3CCN2C1=O`: the “activity change, negative = inhibition” value is 1.73% (inactive).

As for `CC(C)[C@@H](C(=O)N1CCNCC1)n1cc(CCO)nn1`, the “activity change, negative = inhibition” value was 12.5% (inactive).

In the case of `Cc1nc(N)nc(Cl)c1Cc1ccc(Cl)cc1`, the “activity change, negative = inhibition” value is -10.1% (inactive).

In the case of `COc1cccc(COC(=O)C2CC(=O)N(Cc3ccco3)C2)c1OC` (configuration not stated), the “activity change, negative = inhibition” value was -0.991% (inactive).

With `CC(NC(=O)Nc1nccs1)(C(F)(F)F)C(F)(F)F`, the “activity change, negative = inhibition” value is 8.33% (inactive).

`NC(=O)c1ccccc1NC(=O)COc1ccc2c(c1)OCO2`: the “activity change, negative = inhibition” value was 3.37% (inactive).

The record behind these values is PubChem BioAssay AID504843 (Broad Institute, 2011).
